High-throughput results as filed in PubChem BioAssay.
Shown are actives, neighbours in structure and some others; about 4.7% of the full set was active somewhere.
D1 PAM: enhances dopamine response at the human D1 receptor. HEK293 TREx D1 cells, calcium flux, dopamine EC20 potentiation. potentiation, % at 10 µM. P21728. 360,000 compounds, 0.036% hits; in the data active = potentiation above about 30%
D1 agonist: activates the human D1 dopamine receptor; P21728; HEK293 T-REx D1 cells, calcium flux, agonist mode; activation, % at 2 µM; 360,000 compounds, 1% hits
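Agonism was scored from calcium flux recorded over 180 s (1 read/s) after pintool compound addition, following a 10-cycle baseline. Cells were inducible force-coupled HEK293 TREx D1, plated overnight at 30 C and loaded with no-wash calcium dye.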
TRHR PAM: allosteric enhancers of human TRH receptor; P34981; TRHR cells, fluo-8 calcium fluorescence, EC20 TRH enhancement; enhancement, % at 2 µM; 360,000 compounds, 0.66% hits; AID 493056; in the data active = enhancement above about 30%
Target sequence (P34981 whole entry, looked up): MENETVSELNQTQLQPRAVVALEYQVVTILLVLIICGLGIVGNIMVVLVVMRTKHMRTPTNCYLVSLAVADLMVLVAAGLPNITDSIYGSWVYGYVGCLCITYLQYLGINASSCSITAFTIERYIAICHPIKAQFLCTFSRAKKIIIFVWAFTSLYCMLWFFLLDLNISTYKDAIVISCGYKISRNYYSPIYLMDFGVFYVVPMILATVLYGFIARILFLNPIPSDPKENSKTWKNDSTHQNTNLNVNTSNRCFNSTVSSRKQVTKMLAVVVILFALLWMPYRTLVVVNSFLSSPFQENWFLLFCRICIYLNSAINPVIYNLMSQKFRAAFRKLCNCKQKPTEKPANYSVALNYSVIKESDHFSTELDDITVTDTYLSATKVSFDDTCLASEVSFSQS
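TRHR-expressing cells loaded with fluo-8 calcium dye were read kinetically (ex 480/em 530) during compound addition, then stimulated with an EC20 of TRH (10 nM final). Enhancement of the Gq-mediated intracellular calcium response was scored.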
TRHR agonist: TRH receptor (human) agonism; AID 493084; TRHR cells, calcium flux fluo-8, FDSS agonist mode; 360,000 compounds, 0.18% hits; activation, % at 2 µM
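TRHR-expressing cells, plated overnight in medium with 10% serum, were loaded with fluo-8 calcium dye at room temperature. After a 10 s baseline, library compound was pin-added and calcium release was recorded kinetically (ex 480/em 530) as agonist response.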
D1 antagonist: antagonists of human D1 dopamine receptor | AID 504652 | HEK293 TREx D1 cells, calcium flux, dopamine EC80; hits give low values | 360,000 compounds, 3.2% hits | activity change, negative = inhibition, % at 10 µM | P21728; in the data active = activity change below about -30%
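HEK293 T-REx cells expressing inducible, force-coupled D1 receptor; no-wash Ca dye, 30–90 min RT. Cmpd → 180 s read at 1 Hz → EC80 DA → 180 s read.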
Of the large screens only hits and unclear results are named; the others gave an inactive call; ! = repeats disagree. Rule as the data show it, unless noted: active = activation above about 30%; inactive = the rest.

COc1cc(O)c(C(CCN2CCN(c3ccccc3)CC2)c2ccc(N(C)C)cc2)c(OC)c1 (stereo not drawn)	D1 antagonist -80.1
Cc1cc(-c2ccc(C)c(S(=O)(=O)NCCc3ccc(S(N)(=O)=O)cc3)c2)on1	D1 antagonist -63!
CN1CC2=Cc3ccccc3OC23Oc2ccccc2C=C3C1	D1 antagonist -50.9
OC(c1cc(C(F)(F)F)nc2c(Cl)cc(Cl)cc12)C1CCCCN1 (stereo not drawn)	D1 agonist 32
Cc1ccc(Cn2c(SCc3ccc(C(=O)NCCc4ccccc4)cc3)nc3ccncc32)cc1	none
O=C(Nc1ccc(Cl)cc1)NC1CCCCC1	none
S=C(NCCc1ccccc1)Nc1ccc(Br)cc1	D1 antagonist -51
Cc1cc(C)nc(/N=C2\NC(=O)CC(C(=O)O)N2c2ccc(Cl)cc2)n1 (stereo not drawn)	D1 antagonist -61.8
Cc1ccc(NC(=O)C2CCCN(c3cnccn3)C2)cc1Cl (stereo not drawn)	none
COCC1CCN(Cc2cn(C)nc2-c2cccc(Cl)c2)C1 (stereo not drawn)	D1 antagonist -41.6
N/C(=N\OC(=O)COc1ccc(Br)cc1)c1ccncc1	D1 antagonist -39
O=C(NCCc1ccccc1)c1ccc2c(c1)N(Cc1ccccc1Cl)C(=O)c1ccccc1S2	none
CSCCC(NC(=O)c1ccccc1)C(=O)OCC(=O)c1ccc[nH]1 (stereo not drawn)	none
CSCC[C@@H](C(=O)NCCCCCCCCCCC(=O)N1CCNCC1)n1cc(CCO)nn1	D1 antagonist -35.6
Cc1cc(C)cc(OCC(=O)NCc2nc(-c3ccccc3)no2)c1	D1 antagonist -58
N/C(=N\OC(=O)c1cccnc1)c1ccc(Cl)cc1Cl	D1 antagonist -33
O=S1(=O)CC/C(=N/Nc2ccccn2)c2cc(F)ccc21	none
CSC1=NSC2=NC(=O)/C(=C/c3coc4ccc(O)cc4c3=O)C(=N)N12	D1 agonist 168.0, TRHR agonist 67.8
CCOc1ccc(-n2cc(-c3ccccc3)c3c(N4CCN(c5ccccc5OC)CC4)ncnc32)cc1	D1 antagonist -32
O=C(CSc1n[nH]c(-c2ccccn2)n1)Nc1ccccc1	none
Cc1sc2ncnc(N3CCC(C(=O)NNC(=O)COc4ccccc4F)CC3)c2c1C	D1 antagonist -40
COC(=O)c1ccc(Cn2c(SCc3cccc(C)c3)nc3ccncc32)cc1	D1 agonist 52, D1 antagonist -32
COC(=O)c1cccc(Nc2c(-c3ccc(SC)cc3)nc3nc[nH]n23)c1	none
O=C(Cc1ccc([N+](=O)[O-])cc1)Nc1ccc2c(c1)OCO2	none
CCC(=O)Nc1cccc(C(=O)OCC(=O)c2ccccc2Cl)c1	D1 antagonist -37
COc1ccc(OC)c(CCNC(=O)c2nc(-c3ccc(Cl)cc3)n3c2CCCCC3)c1	none
Cc1cc(C)cc(OCC(=O)NCC2(N(C)C)CCCCC2)c1	none
O=C(c1c2c(nc3ccccc13)C(=O)N(C1CCCCC1)C2)N1CCN(c2ccc(F)cc2)CC1	none
Cn1c(=O)c(NCCO)c2c3c(cccc31)C(=O)c1ccccc1-2	D1 agonist 441.8, TRHR agonist 268.9, D1 antagonist -41.9
CC1=NN(C(=O)c2ccccc2-n2cccc2)C(O)(C(F)(F)F)C1 (stereo not drawn)	D1 antagonist -50
CC1CCCCN1C(=O)CSc1n[nH]c(-c2ccccc2)n1 (stereo not drawn)	D1 antagonist -31
CCOC(=O)C(CC)n1cnc2c(cnn2-c2ccc(Cl)cc2)c1=O (stereo not drawn)	D1 antagonist -32
CSc1ccc(CNC(=O)CN2C(=O)C3CCCCN3c3ccc(C(=O)N4CCCC4)cc32)cc1 (stereo not drawn)	none
Cn1nc(-c2ccccc2)cc1NC(=O)Nc1ccc(F)cc1	D1 antagonist -43.6
Cc1ccccc1-n1c(C)cc(/C=N/Nc2ccc([N+](=O)[O-])cn2)c1C	none
CCC(C(=O)OCC(=O)Nc1ccc(SC(F)F)cc1)c1ccccc1 (stereo not drawn)	D1 antagonist -36
C=CCn1c(N)c(C(=O)OC(C)(C)C)c2nc3ccccc3nc21	none
Cc1ccc(C)c(NC(=O)CSc2nc3ccccc3nc2N2CCOCC2)c1	D1 antagonist -46!
Cc1cccc([N+](=O)[O-])c1NC(=O)CSc1nnc2ccccn12	none
CCCCc1cc(=O)oc2cc(C)cc(OCC(=O)N3CCC(C(=O)O)CC3)c12	none
CCCOc1ccc(C(=O)Nc2ccc(CN3CCOCC3)cc2)cc1	none
Cc1cccc(CC(=O)NC2CC(=O)N(c3ccccc3)C2)c1 (stereo not drawn)	none (no result: D1 antagonist)
Cc1ccc(CNC(=O)C2CCN(C(=O)c3cccc(Cl)c3)CC2)cc1	D1 antagonist -57
CCC(=O)N1CCc2cc(CNS(=O)(=O)c3cc(Cl)ccc3OC)ccc21	none
CCCCNC(=S)N(Cc1ccco1)Cc1cc2cc3c(cc2[nH]c1=O)OCCO3	D1 antagonist -46
COc1ccc2c(C(F)(F)F)cc(=O)oc2c1C	none
O=C(Nc1cccc(C(F)(F)F)c1)c1ccc(Cn2cc(Br)cn2)o1	D1 agonist 34, D1 antagonist -31
CC(C)(C)c1ccc(C(=O)NCC(c2cccs2)S(=O)(=O)c2cccs2)cc1 (stereo not drawn)	TRHR PAM 45
O=C(COC(=O)[C@H](Cc1ccccc1)NC(=O)c1cccs1)NC1CCCCC1	D1 antagonist -43
Cc1cccc(CNC(=O)c2cc3cc(S(=O)(=O)N4CCCCC4)ccc3n2C)c1	D1 antagonist -46
N#Cc1nc(NCC(F)F)c2ncn(-c3cccc(Cl)c3)c2n1	D1 antagonist -49
CCCNc1ncnc2nc[nH]c12	none
CN(C)CCCNS(=O)(=O)c1cc(Cl)ccc1Cl	none
Cc1ccc(N2/C(=N/c3nc(C)cc(C)n3)NC(=O)CC2C(=O)O)cc1 (stereo not drawn)	none
CC(C)n1nc(C(=O)NNC(=O)c2ccc(OC(F)F)cc2)c2ccccc2c1=O	none
COc1cccc(C(=O)N2c3nc(-c4ccco4)nn3C3(CCCCC3)[C@@H]3CCCC[C@@H]32)c1	none
O=C(Nc1nc(-c2ccc(Cl)cc2)cs1)C1CCCO1 (stereo not drawn)	none
O=C(NCc1cccnc1)C1CC(c2ccc(F)cc2)=NO1 (stereo not drawn)	D1 antagonist -31
COc1ccc(CCNC(=O)c2ccc3c(c2)N(Cc2cc(C)ccc2C)C(=O)c2ccccc2S3=O)cc1OC (stereo not drawn)	TRHR PAM 30.7
c1ccc(-n2cnc3cc(NCc4ccccn4)ccc32)cc1	none
CCOC(=O)C1CCN(C(=O)Cn2ncc3c4ccccc4n(Cc4ccccc4)c3c2=O)CC1	none
CCOC(=O)c1ccc(Oc2nc(NC)nc(SC)n2)cc1	D1 antagonist -34
CC1CC(C)CN(CCCNC(=O)c2csc3c2CCCC3)C1 (stereo not drawn)	TRHR PAM 36.1
Cc1cc(C)n(C(=O)/C(C#N)=N/Nc2cc(Cl)cc(Cl)c2)n1	D1 antagonist -34
CN1CCN(c2ccc(NC(=O)CSc3nnnn3-c3ccccc3F)cc2)CC1	D1 antagonist -46
COc1ccccc1CN(Cc1ccco1)S(=O)(=O)c1ccc(-n2cnnn2)c(OC)c1	D1 antagonist -33.0
